The whole screen tested about 96,000 compounds, of which about 20,000 (21%) were called active. The list is a sample of the results. Unmarked numbers belong to inactive results.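 The calls were made as follows: active = CYP2C19 inhibition above a set limit at 5 µM in the primary screen (cut at about 50% in these data); inactive = the rest.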
The compounds below were run against Cytochrome P450 2C19 (Homo sapiens) (UniProt P33261) (assay: blockers of cytochrome P450 2C19 activity – biochemical, luminescence, ADME assay, primary screen (AID 778;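 also: plate controls were negative control wells for no effect and 2.5 mM tranylcypromine positive control for full effect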)). Conditions: CYP2C19 Supersomes, luciferin-H EGE luminescence, 30 min; at 5 µM; active compounds read high.
Sequence of Cytochrome P450 2C19 (Homo sapiens) (P33261 whole entry, looked up): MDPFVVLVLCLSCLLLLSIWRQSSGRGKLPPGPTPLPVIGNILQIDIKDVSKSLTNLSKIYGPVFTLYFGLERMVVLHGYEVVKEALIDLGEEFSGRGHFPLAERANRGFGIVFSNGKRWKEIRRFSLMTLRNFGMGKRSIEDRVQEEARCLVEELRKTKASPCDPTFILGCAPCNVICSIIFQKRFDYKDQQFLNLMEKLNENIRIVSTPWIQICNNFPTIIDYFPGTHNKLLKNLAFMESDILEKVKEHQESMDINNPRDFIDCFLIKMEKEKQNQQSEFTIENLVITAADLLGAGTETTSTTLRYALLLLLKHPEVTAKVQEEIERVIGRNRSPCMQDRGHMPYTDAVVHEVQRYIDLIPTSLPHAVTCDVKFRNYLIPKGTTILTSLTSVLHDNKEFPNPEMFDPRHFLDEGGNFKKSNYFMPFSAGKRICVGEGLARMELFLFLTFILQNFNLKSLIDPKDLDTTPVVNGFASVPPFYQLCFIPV

SMILES	inhibition
COC(=O)c1c(NC(=O)c2cccs2)sc2c1CCCC2	29.6%
Cc1cccc(-n2c(N)cc(=O)nc2SC(C)C(=O)NC2CCCCC2)c1 (centres undefined)	12.9%
O=C(Nc1cccc(Cl)c1)OCc1ccccn1	27.1%
C/C(=N\NC(=O)c1nc(C)cc(C)n1)c1ccccc1	-4%
Cn1c(-c2ccco2)nc2cc3ccccc3cc21	53.3% (active)
CCN1C(=O)/C(=C\N2CCN(c3cccc(Cl)c3)CC2)SC1=S	13%
CN1CCN(c2ccc(NC(=O)COc3ccc(Cl)cc3Cl)cc2)CC1	17.9%
Cc1ccc(Cc2cnc(NC(=O)/C(C#N)=C/c3ccc(-c4cccc([N+](=O)[O-])c4)o3)s2)cc1	-3.9%
O=C(CNS(=O)(=O)c1ccc(Br)s1)N1CCN(C(=O)c2ccco2)CC1	26.7%
COCCOC(=O)C1=C(C)N=c2s/c(=C\c3cccs3)c(=O)n2C1c1cccs1 (centres undefined)	45.2%
O=P(O)(CP(=O)(c1ccccc1)c1ccccc1)c1ccccc1O	22.6%
COc1ccccc1CNS(=O)(=O)c1ccc(C)cc1	92.5% (active)
COc1cccc2cc(C(C)N(CCCN3CCOCC3)C(=O)Nc3ccc(Cl)cc3)oc12 (centres undefined)	48.4%
Cc1ccc(CNC(=O)CCNC(=O)Cn2ccc3ccccc3c2=O)cc1	17.4%
O=C(Nc1ccc2c(c1)OCCO2)C1CCCN(c2ncccn2)C1 (centres undefined)	1.1%
COCCOCCn1cnc2ccccc21	-2.7%
CCC(C)N1C(=O)S/C(=C/c2ccc(Sc3nc4ccccc4[nH]3)o2)C1=O (centres undefined)	43.3%
CCOC(=O)NCc1ccc2c(c1)OCO2	48.5%
O=C(NCCCN1CCOCC1)c1cc2c(s1)CCC2	52.8% (active)
O=C(O)c1cc(S(=O)(=O)N2CCCCCC2)c(Cl)cc1Cl	0%
O=C(N/N=C\c1ccc(-c2ccc(Cl)c(Cl)c2)o1)C(=O)N1CCCC1	16.3%
CCCCC(=O)Nc1ccc(C(=O)NCCCn2ccnc2)cc1	37.9%
CC(C)C(c1nnnn1CCc1ccccc1)N1CCN(C(=O)c2ccco2)CC1 (centres undefined)	15.7%
CC/C(=N/Nc1ccccc1)c1cnnc(SC)n1	-2.6%
COCC(C)N=CC1=C(O)CC(C)(C)CC1=O (centres undefined)	0.7%
CCn1nnc(NC(=O)c2cc(Cl)c(OC)c(Cl)c2)n1	61.3% (active)

SMILES	inhibition
CCOc1ccc(NC(=O)Nc2cc(C)on2)cc1	22.7%
COc1ccc(OC)c(/C=N/NC(=O)CSc2nnc(C)n2-c2ccccc2)c1	23.2%
O=S(=O)(Nc1ccccn1)c1ccc(Oc2ccccc2)cc1	90.2% (active)
COc1ccc(OC)c2[nH]c(=O)c(CCNC(=O)C(C)(C)C)cc12	13.1%
O=C(Nc1ccc(F)c(Cl)c1)C1CCN(S(=O)(=O)c2cccnc2)CC1	41.7%
COC(=O)c1sc(=S)n(-c2ccccc2)c1N	17.4%
CCc1nc(C)ccc1OCC(=O)N(CC)CC	0.2%
CCOC(=O)C1CCN(C(=O)C2CCN(S(=O)(=O)c3c(C)noc3C)CC2)CC1	14.7%
COc1c(Br)cc2c(C)c(C(=O)N3CCOCC3)oc2c1Br	33.1%
S=C1SCN(CCN2CCOCC2)CN1Cc1ccccc1	25.3%
COc1cc(OC)cc(C(=O)NCCSCc2ccco2)c1	35%
COc1ccc(-c2oc(/N=C/N3CCCC3)c(C#N)c2-c2ccc(OC)cc2)cc1	59.3% (active)
Cc1ccc(/C=N/NC(=O)c2sccc2OCc2ccc(F)cc2)cc1	-8.9%
CCN1CCCC1CNC(=O)c1cc2c(=O)n(C)c3ccccc3c2n1C (centres undefined)	-9.3%
Cc1cc(=O)oc(C)c1C(=O)N1CCCCC1	20.5%
O=C(c1cccnc1NCc1ccccc1)N1CCOCC1	5.8%
CCCn1c(C(Cc2ccccc2)NC(=O)COC)nc2ccccc21 (centres undefined)	90.2% (active)
CC(=O)c1cc2c(cc1NC(=O)CN1CCCCCC1)OCO2	15.4%
O=C(NC(c1ccccc1)c1ccccc1)N1CCN(CCO)CC1	3.6%
COc1ccc(CCn2c(NCCCN3CCOCC3)nc3c2c(=O)[nH]c(=O)n3C)cc1	25.2%
Cc1cc(NC(=O)COc2ccc(Cl)cc2Cl)n(CCC#N)n1	99.1% (active)
Cc1ccccc1CN1CCN(C(=O)c2cccc(F)c2)CC1	98.4% (active)
CCc1ccc(N2CC(C(=O)NC3=NCCS3)CC2=O)cc1 (centres undefined)	-1.1%
O=c1[nH]c2ccccc2n2c(-c3ccccc3)nnc12	32.6%
CC(=O)C1C(c2ccc(Cl)cc2)NC(=O)NC1(O)C(F)(F)F (centres undefined)	39%
CCCCn1nc(C(=O)N2CCc3ccccc32)c2ccccc2c1=O	69.6% (active)

SMILES	inhibition
O=C(CN1C(=O)COc2ccccc21)NCCN1CCc2ccccc2C1	53.3% (active)
CCOc1cccc(SCc2noc(C(=O)NC(C)C)c2C(=O)O)c1	8.8%
CCC(C)OC(=O)C(C)Oc1ccc(-c2ccccc2)cc1 (centres undefined)	0.6%
CCc1c(C)nc2ncnn2c1N1CCC(C(=O)NCc2ccc3c(c2)OCO3)CC1	17.6%
O=C(CNC(=O)c1ccc(Cl)cc1Cl)NCC(=O)Nc1ccccc1N1CCOCC1	20.6%
Cn1c(COc2ccc(Cl)cc2)nc2ccccc2c1=O	62.8% (active)
O=C(c1ccccc1-c1ccccc1)N1CCOCC1	10.3%
O=C(Nc1ccn(Cc2ccccc2F)n1)c1ccc(COc2ccc(Cl)cc2Cl)o1	57.8% (active)
CC(CNC(=O)c1ccc(Br)o1)NC(=O)c1ccc(Br)o1 (centres undefined)	10.7%
O=C(NCc1ccccc1)C1C(=O)N(Cc2ccccc2)C(=O)C1C1(O)CCCC1 (centres undefined)	91.9% (active)
CC(=O)N1CCN(C(=O)Nc2cccc(C(F)(F)F)c2)CC1	8.1%
O=C(Nc1ncccn1)c1cccs1	-3.9%
CCOC(=O)c1ccc(N2C(=O)CC(N3CC(C)OC(C)C3)C2=O)cc1 (centres undefined)	6.8%
Cc1ccc2cccc(O)c2[n+]1[O-]	1.9%
CCOc1ccc(S(=O)(=O)Nc2nc3cc(OC)ccc3s2)cc1	16.3%
COc1ccc(CCNC(=O)c2cc3sccc3n2C)cc1OC	50.9% (active)
C=CCn1c(=S)[nH]c2nc3c(cc2c1=O)COC(C)(C)C3	41.9%
CCN(CC)S(=O)(=O)c1ccc2nc(COC(=O)c3n[nH]c4ccccc34)[nH]c2c1	9.5%
COc1ccccc1Nc1ncnc2c1oc1ccccc12	30.1%
c1cnc(Nc2nc(-c3ccc4ccccc4c3)cs2)nc1	-3.4%
O=C(NCCN1CCOCC1)c1c(F)c(F)c(F)c(F)c1F	-10.6%
CC(C)CNC(=O)CC(c1ccccc1)c1c(O)ccc2ccccc12 (centres undefined)	58.9% (active)
Nc1c(C(=O)NCc2ccccc2)nnn1Cc1cccc(Cl)c1	6.4%
COc1ccc(C)cc1S(=O)(=O)NC1CCCCC1	15%
Cc1ccc(Oc2ccc3c(c2)C(=O)N(c2cccc4cccnc24)C3=O)cc1	-1.5%
Cc1nn(CCOc2ccccc2)c(=O)n1-c1ccccc1F	53.1% (active)

SMILES	inhibition
CCCC(=O)N=c1sc2cccc(F)c2n1C	44.7%
Cc1nc(NC(=O)CCC(=O)O)sc1C(=O)N(C)C	-12.7%
O=c1nc2s/c(=C\c3ccco3)c(=O)n2nc1Cc1ccccc1	-5.5%
Cc1csc(NC(=O)C2CCCN2C(=O)OCC(C)C)n1 (centres undefined)	29.2%
Cc1sc(NC(=O)C2C3CCC(O3)C2C(=O)O)c(C(=O)OC(C)C)c1-c1ccc(Cl)cc1 (centres undefined)	19.7%
O=S(=O)(c1cccc2nonc12)N1CCN(c2cccc(Cl)c2)CC1	1.5%
O=C(NC(C(=O)NCCN1CCOCC1)C12CC3CC(CC(C3)C1)C2)C1CCCCC1 (centres undefined)	-0.8%
CN1CCN(S(=O)(=O)c2ccc(NC(=O)C3CCCO3)cc2)CC1 (centres undefined)	3.5%
COC(=O)c1ccc(NCC(=O)c2ccccc2)cc1	64.3% (active)
Cc1ccc(SCC(=O)Nc2ncc(C)s2)cc1	49.5%
CCc1ccccc1N(CC(=O)NCCSCc1ccco1)S(C)(=O)=O	24%
O=C(Nc1cc(N2CCOCC2)ncn1)NC1(C(F)(F)F)Oc2ccc(Cl)cc2O1 (centres undefined)	1%
COc1ccc(/C(O)=C2/C(=O)C(=O)N(c3nc(C)c(C)s3)C2c2ccco2)cc1 (centres undefined)	58.8% (active)
Cc1ccc(S(=O)(=O)N2CCC(C(=O)OCC(=O)N3CC(=O)Nc4ccccc43)CC2)cc1	62.2% (active)
Cc1ccc(Oc2ccc(N)cc2)cc1	87.9% (active)
O=C1CC(c2ccccc2)CC(O)=C1C=NCCN1CCOCC1 (centres undefined)	0.2%
COc1ccc(-c2nn(C)c(=O)c3ccccc23)cc1NC(=O)COc1ccccc1	25.6%
O=S(=O)(NC1CCCCC1)c1ccc(F)c2ccccc12	26.5%
COc1ccc(S(=O)(=O)N2CCCCC2)cc1Br	92% (active)
Cc1cc2c(cc1C)NC(c1ccccn1)C1=C(CC(C)(C)CC1=O)N2 (centres undefined)	1.3%
CCOC(=O)c1cccc(NC(=O)CCc2c(C)nc3ncnn3c2C)c1	2.3%
CC(=O)c1ccc2c(ccc3ccccc32)c1	35%
CN(c1ccccc1)c1ccc(/C=c2\s/c(=C(/C#N)C(=O)C(C)(C)C)n(Cc3ccco3)c2=O)cc1	5.4%
C=CCN(c1ccc(C(N)=O)cc1)S(C)(=O)=O	-3.9%
CC(C)C(=O)N1CCN(c2nc(-c3ccccc3)c3c(c2C#N)CC(C)(C)OC3)CC1	95.4% (active)
Cc1nnc(SCC(N)=O)n1CC1CCCO1 (centres undefined)	8%
